Our source for the survival values is PubChem BioAssay AID463173 (ICCB-Longwood Screening Facility, Harvard Medical School, 2010).

Among all 52,000 compounds or so, about 4,300 (8.3%) were called active. Cut-off read from the data, not from the text of the source: active = survival mostly below about 52% (no sharp cut-off); inactive = mostly above about 56%. The list comes from a sample in which actives are over-represented; it also holds similar structures and randomly drawn compounds.

This test concerns DeltatarO mutant. Description: growth inhibition of S. aureus wild type versus tarO mutant, primary screen, teichoic acid synthesis inhibitors, RN4220, OD600 (AID 463173). The conditions noted are these: OD600, 18 h, stronger effect = lower value, screened at 18.75 µg/mL (by protocol).
As for `Cc1ccc(C(=O)Nc2c(C)nc3ccccn3c2=O)cc1C`, the survival is 69% (inactive). With `COc1ccc(-c2nn3c(-c4ccccc4C)nnc3c3ccccc23)cc1`, the survival was 2% (active). On to `O=C(c1cccs1)c1cn(CCOc2ccc(Cl)cc2)c2ccccc12`, for which the survival was 156% (inactive). Then `COC(=O)c1c(NC(=O)CCCOc2ccc(C)cc2)sc2c1C(C(=O)OC)CC2` (configuration not stated), with 44% (inactive). Then `COc1ccc(NC(=O)c2sc3nc4n(c(=O)c3c2C)CCC4)cc1Cl`, with 108% (inactive). For `O=C(O)C1C2C=CC(C2)C1C(=O)NCc1cccs1` (configuration not stated), the survival is 83% (inactive). Consider `Cc1ccccc1NC(=O)Cn1c(=O)n(Cc2ccccc2)c(=O)c2sc3ccccc3c21`, for which the survival is 65% (inactive).

As for `Cc1ccc(Cn2c(C(=O)O)c(CNCc3ccccc3Cl)c3ccc(C)cc32)cc1`, the survival is 58% (inactive). As to `CC1CCN(C(=O)c2c(NC(=O)c3ccccc3F)sc3c2CCC(C(C)(C)C)C3)CC1` (configuration not stated), the survival was -4% (active). Consider `COc1cc(OC)cc(-n2nnc(-c3nc(-c4ccccc4Cl)no3)c2N)c1`, for which the survival is 86% (inactive). Under `Cc1ccc(C)c(NC(=O)c2nc(S(=O)(=O)Cc3ccc(F)cc3)ncc2Cl)c1` stands 99% (inactive); under `Cc1ccc(C)c(NC(=O)CN2C(=O)CSc3nc(C)cc(C)c32)c1`, 103% (inactive). Consider `Cc1ccc(Cl)cc1NC(=O)CC1Sc2ccccc2NC1=O` (configuration not stated), for which the survival is 93% (inactive).

Take `CCc1cccc2c(-c3ccccc3)nc(SCC(=O)Nc3ccccc3OC)nc12`: the survival was 109% (inactive).

As for `COc1ccc(OC)c(CNCc2c(C(=O)O)n(Cc3cccc(F)c3)c3cc(OC)ccc23)c1`, the survival is -1% (active).

Consider `Cc1cc2oc(C(=O)Nc3ccc(S(=O)(=O)N4CCCCCC4)cc3)cc(=O)c2cc1C`, for which the survival is 42% (active). `CCc1nn2c(=O)cc(COC(=O)CNC(=O)c3ccccc3)nc2s1`: the survival is 123% (inactive).

In the case of `O=C(NCc1ccc(Cl)cc1)c1ccc(Cn2c(=O)c3cccn3c3cccnc32)cc1`, the survival is 49% (inactive). On to `CCOC(=O)c1cc(S(=O)(=O)NCc2ccccc2)[nH]n1`, for which the survival is 124% (inactive). As for `COC(=O)CNc1cn[nH]c(=O)n1`, the survival is 92% (inactive). As for `CCOc1no[n+]([O-])c1-c1ccccc1`, the survival was 90% (inactive). Turning to `CC(Sc1nccn1C)C(=O)Nc1ccccc1C#N` (configuration not stated), the survival is 85% (inactive).

Turning to `CCc1ccc2[nH]c(=O)c(CN(CCO)C(=S)NCc3ccco3)cc2c1`, the survival was 88% (inactive).

As to `CCc1ccc(-n2c(CCC(=O)O)ccc2-c2ccc(F)cc2)cc1`, the survival was 29% (active). As for `Cc1ccc2c(=O)cc(C(=O)Nc3c(C)n(C)n(-c4ccccc4)c3=O)oc2c1`, the survival is 39% (active).

On to `CSc1ccc(CCNC(=O)c2ccc3c(c2)nc2n3CCC(C)C2)cc1` (configuration not stated), for which the survival was 83% (inactive).

On to `COc1ccc(-n2c(SC)nc3sc4c(c3c2=O)CCN(C(C)=O)C4)cc1`, for which the survival is 127% (inactive). As for `COc1ccc(C(=O)Nc2nc3c(s2)Cc2c(Br)ccc(OC)c2-3)cc1OC`, the survival was 36% (active). For the molecule `CC(=O)Nc1ccccc1N1CCCCC1`, the survival was 100% (inactive). `CCCCCNC(=O)c1ccc2c(c1)nc(C)n2-c1cccc(C)c1`: the survival was 0% (active). Under `O=C(NC1CC(=O)N(c2cccc(F)c2)C1)c1ccc(Br)o1` (configuration not stated) stands 101% (inactive); under `COc1ccc2c(CNC3CCC(C)CC3)c(C(=O)O)n(Cc3ccc(F)cc3)c2c1` (configuration not stated), 70% (inactive); under `O=C(CSc1cn(CC(=O)N2CCCC2)c2ccccc12)Nc1ccccc1C(F)(F)F`, 66% (inactive). Take `Cc1ccc(C(=O)Nc2ccc(C(=O)OCc3cc(=O)n4c5c(sc4n3)CCCC5)cc2)cc1`: the survival is 83% (inactive).

Regarding `COC(=O)c1ccccc1NC(=O)c1cc2ccccn2n1`, the survival was 73% (inactive). Turning to `O=C(Nc1cc(Cl)cc(Cl)c1)c1ccc(F)c(S(=O)(=O)N2CCN(c3ccccc3F)CC2)c1`, the survival is 84% (inactive). `Cc1ccc(NCc2cc3cc4c(cc3n(CC(=O)Nc3ccc(F)cc3F)c2=O)OCCO4)cc1`: the survival was 70% (inactive). For `CCC(Oc1ccccc1)C(=O)Nc1nnc(S(=O)(=O)Nc2ccccc2)s1` (configuration not stated), the survival is 40% (active). With `O=C(COc1ccc(Cl)cc1)OCc1cc(=O)n2nc(C3CC3)sc2n1`, the survival was 83% (inactive).

Take `Cc1ccc(-c2nc3cc(NC(=O)c4cc5ccccc5o4)ccc3o2)cc1Cl`: the survival was 139% (inactive).

On to `Cc1ccc(S(=O)(=O)NCCSc2nnnn2-c2ccccc2)cc1`, for which the survival was 71% (inactive). Regarding `Cc1oc(-c2ccccc2Cl)nc1CS(=O)(=O)CC(=O)NC(C)CCc1ccccc1` (configuration not stated), the survival is 76% (inactive). For the molecule `Cc1cc(C)cc(NC(=O)Cn2cc(S(=O)(=O)NC(C)(C)C)c(S(=O)(=O)NC(C)(C)C)c2)c1`, the survival is 95% (inactive). Regarding `Cc1cccc(OCC(=O)NCCc2nc3ccccc3[nH]2)c1C`, the survival was 79% (inactive). Under `Cc1cccc(C)c1NC(=O)CN(Cc1ccc(Br)cc1)S(=O)(=O)c1ccccc1` stands 60% (inactive); under `CN(C)c1ccc(CNC(=O)C2CCCN(S(=O)(=O)c3ccc4c(ccn4C)c3)C2)cc1` (configuration not stated), 83% (inactive); under `COc1ccc(N(C)C(=O)c2nc(-c3cccc(F)c3)n3c2CCCCC3)c(OC)c1`, 74% (inactive). `COc1ccc(Nc2oc(/C=C/c3cccc(OC)c3)nc2C#N)cc1`: the survival is 100% (inactive). Then `COC(=O)c1c(NC(=O)CCCOc2cccc(C)c2)sc2c1C(C(=O)OC)CC2` (configuration not stated), with 0% (active); and `CCOC(=O)c1ccc(NC(=O)c2c(NCc3cccc(OC)c3OC)sc3c2CCC3)cc1`, with 77% (inactive); and `COc1ccc(N2CCN(C(=O)CCn3nc(C)c(S(=O)(=O)N4CCCC4)c3C)CC2)cc1`, with 73% (inactive). Consider `O=C(Cn1ccc2cc(S(=O)(=O)N3CCCC3)ccc21)NCc1ccc(Cl)cc1`, for which the survival is 84% (inactive). Consider `O=C(CSc1nc2c([nH]c3ccccc32)c(=O)n1-c1ccc(F)cc1)NC1CCCCC1`, for which the survival was 83% (inactive). Consider `Cc1ccc(C)c(NC(=O)CN2C(=O)COc3ccc(Cl)cc32)c1`, for which the survival is 69% (inactive).

In the case of `COc1cccc(N2CCN(c3ncnc4onc(-c5ccc(F)cc5)c34)CC2)c1`, the survival was 83% (inactive). Consider `Cc1ccc(NC(=O)CSc2nc3ccccc3nc2N2CCOCC2)cc1`, for which the survival is 54% (inactive). Turning to `O=C(c1ccccc1)N(Cc1ccco1)Cc1cccs1`, the survival is 41% (active). Take `Cc1ccc(-c2cc3nc(-c4ccccc4)cc(C(F)(F)F)n3n2)cc1`: the survival was 69% (inactive). With `Cc1ccc(N(C)C(=O)Cn2ncc3c([nH]c4ccccc43)c2=O)cc1C`, the survival is 37% (active). On to `Cc1ccc(-c2c(C)n3c4c(=O)n(C)c(=O)n(C)c4nc3n2CCCO)cc1`, for which the survival is 81% (inactive). For `Cc1cn(C)c(CC(=O)NCc2ccc(Cl)cc2)c1C(=O)O`, the survival was 102% (inactive).

`COc1ccccc1N1CCN(C(=O)c2cc3c(=O)oc4ccccc4c3s2)CC1`: the survival is 169% (inactive). Consider `O=S(=O)(Nc1ccc2oc3c(c2c1)CCCC3)c1cc(Cl)ccc1Cl`, for which the survival was 33% (active). Regarding `Cc1ccc2cc(CN(C(=O)c3cccc(Cl)c3)c3ccccc3)c(=O)[nH]c2c1`, the survival was 74% (inactive). Then `O=C(CCCn1c2ccccc2c(=O)c2ccccc21)Nc1cccc(Cl)c1`, with 27% (active); and `O=C(CNC(=O)c1ccc(F)cc1)OCc1cc(=O)n2nc(C3CC3)sc2n1`, with 81% (inactive). For `Cc1cc(C)c2c(=O)cc(C(=O)Nc3ccc(S(=O)(=O)Nc4nc(C)cc(C)n4)cc3)oc2c1`, the survival is 103% (inactive). Consider `COc1ccccc1NC(=O)c1cc2c(-c3ccccc3)nn(-c3ccccc3)c2s1`, for which the survival is 89% (inactive). Turning to `Cc1ccc(C)c(NC(=O)C(NS(=O)(=O)c2ccc3c(c2)CCC(=O)N3)c2ccccc2)c1` (configuration not stated), the survival was 113% (inactive). Regarding `CCOC(=O)c1cc2ccccc2[nH]c1=O`, the survival was 82% (inactive). Regarding `CC(C)(C)NC(=O)CCSc1nc(-c2ccc3c(c2)OCO3)cc(C(F)(F)F)n1`, the survival is 15% (active). As to `CCOC(=O)CSc1nc2sc3c(c2c(=O)n1-c1ccccc1)CCC(C(C)(C)C)C3` (configuration not stated), the survival is 58% (inactive). Consider `CCOc1ccc(NC(=O)CSc2nccn2Cc2ccco2)cc1`, for which the survival is 91% (inactive). In the case of `Cc1cc(C)n(-c2nc3ccccc3nc2N2CCN(c3cccc(C(F)(F)F)c3)CC2)n1`, the survival was 91% (inactive). Take `CCCCOc1ccccc1C(=O)Nc1onc2c1CCCC2`: the survival was 55% (inactive). Regarding `COc1ccc(OC)c(NC(=O)c2ccc3c(SCC(=O)O)c4c(nc3c2)CCCC4)c1`, the survival was 64% (inactive).

On to `CCOc1ccc(-n2c(=O)c3c4c(sc3n(CC(=O)NC(C)CC)c2=O)CCCCC4)cc1` (configuration not stated), for which the survival is 98% (inactive). In the case of `CC(=O)Nc1nonc1-c1nnc(SCC(=O)Nc2cccc(F)c2)n1-c1ccccc1`, the survival is 19% (active). `Cc1ccc(C)c(NC(=O)Cn2ncc3c(C)n(Cc4ccc(F)cc4)c(C)c3c2=O)c1`: the survival was 71% (inactive).

As to `CC(C)c1ccc(NC(=O)C2CCN(C(=O)c3ccc(F)cc3)CC2)cc1`, the survival is 61% (inactive). Consider `COc1ccc(NC(=O)CSc2nc3ccccc3[nH]2)cc1`, for which the survival is 70% (inactive).

Take `CCCCn1nc(CC(=O)O)c2ccccc2c1=O`: the survival was 83% (inactive). As to `c1ccc(CSc2nc3ncccc3[nH]2)cc1`, the survival was 93% (inactive). Consider `Cc1cn2c(=O)c(S(=O)(=O)NCc3ccc(F)cc3)c(C)nc2s1`, for which the survival was 88% (inactive). With `COc1ccc(-c2nsc(NC(=O)COc3ccccc3OC)n2)cc1`, the survival was 61% (inactive).

Regarding `COc1ccc(CCNC(=O)c2nc(SCc3ccccc3F)ncc2Cl)cc1OC`, the survival is 64% (inactive).

Regarding `CSc1nc2sc3c(c2c(=O)n1-c1ccccc1C)CCCC3`, the survival was 97% (inactive). Consider `Cc1ccc(-n2nnnc2SCC(=O)NCCc2ccccc2)cc1C`, for which the survival is 42% (active). For the molecule `Cc1ccc(-c2cc3c(n2-c2ccccc2F)CC(C)(C)CC3=O)cc1`, the survival is 101% (inactive). Under `Cc1ccc(S(=O)(=O)c2nnn3c2nc(N(C)Cc2ccccc2)c2cc(Cl)ccc23)cc1C` stands 108% (inactive). With `Cc1ccc(C(=O)Nc2nnc(S(=O)(=O)N3CCOCC3)s2)cc1`, the survival is 68% (inactive). For the molecule `CCc1ccc(CNC(=O)c2ccc(-c3nc(CSc4ccc(C)cc4)c(C)o3)cc2)cc1`, the survival is 67% (inactive). On to `C=CCc1ccccc1OCCn1c(C2CC(=O)N(Cc3ccc(F)cc3)C2)nc2ccccc21` (configuration not stated), for which the survival was 0% (active). Under `CCc1ccc(NC(=O)c2sc3nc(C)c(Cl)c(C)c3c2NC(=O)c2ccccc2OC)cc1` stands 130% (inactive). Then `O=C(Nc1cccc(Cl)c1)N1CCSc2ccccc21`, with 79% (inactive).

On to `COc1cc2ccccc2cc1C(=O)Nc1ccc2oc(-c3ccc(F)cc3Cl)nc2c1`, for which the survival was 59% (inactive).

On to `COc1ccc([N+](=O)[O-])cc1NC(c1nnc(-c2ccccc2)o1)c1ccccc1F` (configuration not stated), for which the survival is 83% (inactive).
